From PubChem BioAssay come the findings set out here.

What is called inhibition is the drop in the measured response relative to a control, in per cent.

SMILES strings stand for the structures. Records with an inconclusive call do not appear. Active and inactive are the calls of the source. Unless noted, how the calls were made is not given here.

A short description of test [1]: rapamycin-like changes in RPL19A-GFP expression – cell-based, S. cerevisiae, multiplex flow cytometry, primary screen (AID 1862; in the data active means percent of DMSO control GFP below about 86%;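 further: lower values mimic rapamycin by blocking the RPL19A rise seen in DMSO cells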). The note with it: S. cerevisiae RPL19A-GFP strain, flow cytometry fluorescence, 3 h; at 10 µM; stronger effect = lower value. For orientation: In flow cytometry, cells or beads pass a laser one at a time.
Test [2] is described as follows: TOR pathway GLN3 branch reporter MEP2-GFP changes – S. cerevisiae, multiplex flow cytometry, primary screen (AID 1867;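 active means GFP response, as percent of the DMSO control, above the screen-wide mean plus 3 SD, about 139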;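 further: median GFP channel fluorescence of barcode-gated MEP2-GFP cells measured by flow cytometry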). As to conditions: S. cerevisiae MEP2-GFP strain, 3 h, at 10 µM, stronger effect = higher value.
Test [3] in a line: TOR pathway RTG branch CIT2 reporter changes – S. cerevisiae, GFP fusion, multiplex flow cytometry, primary screen (AID 1870;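 active means percent response above a set limit, the screen-wide mean plus 3 SD, cut at about 130% in these data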;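 further: barcoded CIT2-GFP strain pooled with four other GFP strains with rapamycin as positive control; median GFP fluorescence per well over plate mean of DMSO wells so 100% = DMSO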). The note with it: S. cerevisiae CIT2-GFP expression, 3 h, at 10 µM, stronger effect = higher value.
A short description of test [4]: TOR pathway LAP4-GFP level changes – S. cerevisiae, multiplex flow cytometry, primary screen (AID 1873;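 active means GFP signal, as percent of the solvent control, above the screen mean plus 3 SD, about 149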). As to conditions: S. cerevisiae LAP4-GFP expression, 3 h, at 10 µM, stronger effect = higher value.
The nature of test [5]: yeast AGP1-GFP level changes, GLN3 branch – cell-based, multiplex flow cytometry, S. cerevisiae, primary screen (AID 1887;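 active means GFP signal above the screen-wide mean plus 3 SD, that is over about 124.5% of the solvent control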;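 further: AGP1-GFP fusion strain of S. cerevisiae within a five-strain barcoded multiplex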). The note with it: 3 h, at 10 µM, stronger effect = higher value.
The nature of test [6]: reduced mouse 2C T cell binding to pMHC/ICAM-1 vesicles – MLPCN validation set, flow cytometry, LFA-1/ICAM-1 modulator project, pilot screen (AID 2523;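 active means response below a set limit, under 55% cells CD8-positive and vesicle-bound, and CD8 cells' 90th-percentile brightness under 279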;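 on vesicle binding response: mean PE anti-B7-1 fluorescence of CD8+ cells relative to row control; 100% = QL9-loaded vesicles with DMSO vehicle in the same plate row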). As to conditions: 2C mouse CD8+ T cells, at 7 µM, stronger effect = lower value; double positive events: measured here: CD8+/vesicle+ event percentage.
Test [7] has as its target Integrin beta-1 (Homo sapiens) + Integrin alpha-4 (Homo sapiens) (UniProt P13612+P05556). Put plainly: alpha4beta1 integrin LIBS antibody binding reduction – U937 cells, HUTS-21 mAb, flow cytometry, validation set, VLA-4 allosteric modulator project, pilot screen (AID 2674;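 active means inhibition above 50%, about 3 SD of the validation set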;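 further: antibody binding induced by the VLA-4 ligand LDV present at three times its Kd; 0% = LDV ligand with antibody and no compound and 100% = antibody without LDV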). As to conditions: HUTS-21 LIBS mAb binding, at 6.7 µM, stronger effect = higher value.
Test [8] can be described thus: calorie-restriction mimetic ROS inhibitors, yeast – validation compound set, pilot screen (AID 2706;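 active means superoxide response below 65% of plate, a cut near 3 SD across the whole screen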;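 further: yeast exposed to compound for one week at 30 degrees C before staining; 100% = mean of all compound wells on the same plate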). The note with it: S. cerevisiae aging, superoxide DHE fluorescence; at 10 µM; stronger effect = lower value.
Test [9] concerns the target Beta-adrenergic receptor kinase 1 (Homo sapiens) (UniProt P25098). Kind of test: GRK2 binders displacing RNA aptamer, biochemical, validation, human GRK2, bead flow cytometry (AID 488806;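 active means aptamer binding inhibition above 30%, about 3 SD of noise from non-fluorescent compounds; inactive means inhibition at or below 30%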). As to conditions: bead-bound GRK2, FAM-aptamer displacement, at 10 µM, stronger effect = higher value.
Test [10] deals with Beta-2 adrenergic receptor (Homo sapiens) (UniProt P07550). Put plainly: agonist-induced loss of surface beta2AR – cell-based, FAP fluorogen, flow cytometry, validation set, pilot screen (AID 504459;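 active means percent response above 42, roughly 3 SD of non-fluorescent test compounds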;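 further: agonist-driven loss of surface beta2AR via internalization measured by FAP dye flow cytometry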). The note with it: Am2.2-beta2AR cells, at 10 µM, stronger effect = higher value.
Test [11] addresses AP-2 complex subunit beta (Homo sapiens) (UniProt P63010). Put plainly: beta-arrestin/AP2 interaction blockers – biochemical, validation set, GST-AP2 beads, flow cytometry, pilot screen (AID 504541;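 active means inhibition above 54%, about 3 SD of non-fluorescent compounds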;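 further: AP2 carries R879A mutation and is captured from E. coli lysate; bead-bound FITC arrestin peptide fluorescence measuring arrestin peptide binding to AP2; 0% = DMSO wells and 100% = excess unlabeled arrestin peptide control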). The note with it: FITC arrestin peptide, at 10 µM, stronger effect = higher value.
Test [12] can be described thus: cytosolic pH regulators acting via V-ATPase – S. cerevisiae, pHLuorin, HTS validation (AID 504600; in the data active means response above about 15%;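 further: plate controls were DMSO for no effect and reference compound for full effect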). The note with it: V-ATPase proton transport, at 10 µM, stronger effect = higher value.
The test system of test [13] is anti-desmoglein-3 scFv antibody binding to human DSG3. Put plainly: blockers of pathogenic pemphigus antibody–desmoglein-3 binding – biochemical, validation compound set, bead-based, flow cytometry, pilot screen (AID 588368;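 active means binding below the plate cutoff, the plate median minus 3 SD, with a reading above zero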;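 further: signal is the median channel fluorescence of bead-bound GFP antibody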). The note with it: Protein G beads, DSG3-Fc, scFv-GFP binding, at 10 µM, stronger effect = lower value.
Test [14] has as its system Botulinum neurotoxin type F light chain protease (Clostridium botulinum). Kind of test: Clostridium botulinum type F light chain protease inhibitors, microsphere substrate cleavage, validation (AID 588459). The note with it: multiplex microsphere protease substrate cleavage assay, flow cytometry; at 10 µM; stronger effect = higher value.
In test [15] the target is Botulinum neurotoxin type A (Clostridium botulinum) (UniProt P0DPI0). Put plainly: BoNT/A light chain protease inhibitors, biochemical, multiplex microsphere flow cytometry, validation set (AID 588460). The note with it: at 10 µM, stronger effect = higher value.
Test [16] addresses Lethal factor (Bacillus anthracis) (UniProt P15917). Kind of test: Bacillus anthracis lethal factor inhibition, microsphere flow cytometry protease assay, validation at 10 µM (AID 588461). The note with it: multiplex microsphere protease cleavage assay, stronger effect = higher value.
Test [17] can be described thus: Nile Red efflux blockade in pump-expressing yeast – validation compound set, multiplex, phenotypic, pilot screen (AID 588506;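 active means efflux inhibition above 0.42, the validation set average plus 4 SD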;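 further: Nile Red retained in cells so higher fluorescence means more efflux inhibition; 0 = negative control wells and 1 = enniatin B 25 µM full block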). The note with it: S. cerevisiae pump-expressing triplex, Nile Red efflux flow cytometry; at 10 µM; stronger effect = higher value.
In test [18] the target is ATP-binding cassette sub-family B member 6 (Homo sapiens) (UniProt Q9NP58). Put plainly: blockers of ABCB6-driven porphyrin uptake – K562-ABCB6 cells, flow cytometry, validation set, pilot screen (AID 588550;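 active means inhibition above the screen-wide mean plus 3 SD, about 51%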;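 further: 0% = DMSO wells and 100% = benzethonium chloride 70 µM positive control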). As to conditions: K562-ABCB6 porphyrin accumulation, 1 h, at 10 µM, stronger effect = higher value.
The nature of test [19]: AML differentiation inducers, ER-HoxA9 marrow cells – cell-based, GFP/MAC1 double positive, flow cytometry, validation set, primary screen (AID 588685;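 active means differentiation response of at least 50%, scaled between solvent and reference control, from cells with both markers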;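 further: compound exposure lasts four days before antibody staining and flow analysis; 0% = DMSO wells and 100% = 5 µM fulvestrant positive control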). As to conditions: stronger effect = higher value.

Sequence of Beta-adrenergic receptor kinase 1 (Homo sapiens) (P25098 whole entry, looked up): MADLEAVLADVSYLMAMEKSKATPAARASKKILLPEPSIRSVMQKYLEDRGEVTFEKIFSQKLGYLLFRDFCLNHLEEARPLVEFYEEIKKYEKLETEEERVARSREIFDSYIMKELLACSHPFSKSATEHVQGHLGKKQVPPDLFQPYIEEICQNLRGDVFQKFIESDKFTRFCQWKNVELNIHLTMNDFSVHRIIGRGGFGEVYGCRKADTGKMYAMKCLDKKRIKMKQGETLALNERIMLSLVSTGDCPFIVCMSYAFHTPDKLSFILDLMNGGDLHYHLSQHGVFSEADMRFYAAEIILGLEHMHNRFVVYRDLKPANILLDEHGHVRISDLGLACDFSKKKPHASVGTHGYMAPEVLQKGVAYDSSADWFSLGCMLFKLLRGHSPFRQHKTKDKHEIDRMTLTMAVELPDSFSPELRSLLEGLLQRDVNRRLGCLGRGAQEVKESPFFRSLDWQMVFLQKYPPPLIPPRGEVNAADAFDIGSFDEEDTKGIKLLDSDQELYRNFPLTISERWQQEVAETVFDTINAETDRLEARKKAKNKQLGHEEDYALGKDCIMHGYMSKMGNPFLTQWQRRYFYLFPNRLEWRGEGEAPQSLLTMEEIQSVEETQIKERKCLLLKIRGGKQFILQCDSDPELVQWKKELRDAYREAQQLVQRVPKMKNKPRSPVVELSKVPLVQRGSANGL
Sequence of AP-2 complex subunit beta (Homo sapiens) (P63010 whole entry, looked up, one chain of several): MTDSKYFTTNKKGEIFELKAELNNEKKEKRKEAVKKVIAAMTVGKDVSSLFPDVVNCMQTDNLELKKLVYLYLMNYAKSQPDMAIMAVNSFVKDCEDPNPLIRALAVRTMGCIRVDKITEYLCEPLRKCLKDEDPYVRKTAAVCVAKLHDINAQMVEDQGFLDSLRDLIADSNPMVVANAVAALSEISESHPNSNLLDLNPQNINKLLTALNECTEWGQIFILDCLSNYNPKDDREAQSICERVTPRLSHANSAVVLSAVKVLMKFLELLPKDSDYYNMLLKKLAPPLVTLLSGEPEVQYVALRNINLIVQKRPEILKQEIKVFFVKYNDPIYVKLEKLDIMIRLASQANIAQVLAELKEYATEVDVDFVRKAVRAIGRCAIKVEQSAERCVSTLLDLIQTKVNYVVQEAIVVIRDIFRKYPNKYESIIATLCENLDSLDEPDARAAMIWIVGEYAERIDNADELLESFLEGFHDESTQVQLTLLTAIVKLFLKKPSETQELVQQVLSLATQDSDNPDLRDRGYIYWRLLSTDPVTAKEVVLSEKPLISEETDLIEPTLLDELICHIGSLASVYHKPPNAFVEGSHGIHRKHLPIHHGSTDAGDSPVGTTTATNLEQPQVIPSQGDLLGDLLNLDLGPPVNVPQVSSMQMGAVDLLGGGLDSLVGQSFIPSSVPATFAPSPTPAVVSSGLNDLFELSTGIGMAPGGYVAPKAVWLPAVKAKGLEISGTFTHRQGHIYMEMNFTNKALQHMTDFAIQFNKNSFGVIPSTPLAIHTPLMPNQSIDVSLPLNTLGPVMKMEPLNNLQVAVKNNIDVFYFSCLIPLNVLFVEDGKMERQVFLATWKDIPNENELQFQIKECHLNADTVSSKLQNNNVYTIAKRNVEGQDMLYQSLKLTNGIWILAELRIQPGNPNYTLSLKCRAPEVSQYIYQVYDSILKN
Sequence of Beta-2 adrenergic receptor (Homo sapiens) (P07550 whole entry, looked up): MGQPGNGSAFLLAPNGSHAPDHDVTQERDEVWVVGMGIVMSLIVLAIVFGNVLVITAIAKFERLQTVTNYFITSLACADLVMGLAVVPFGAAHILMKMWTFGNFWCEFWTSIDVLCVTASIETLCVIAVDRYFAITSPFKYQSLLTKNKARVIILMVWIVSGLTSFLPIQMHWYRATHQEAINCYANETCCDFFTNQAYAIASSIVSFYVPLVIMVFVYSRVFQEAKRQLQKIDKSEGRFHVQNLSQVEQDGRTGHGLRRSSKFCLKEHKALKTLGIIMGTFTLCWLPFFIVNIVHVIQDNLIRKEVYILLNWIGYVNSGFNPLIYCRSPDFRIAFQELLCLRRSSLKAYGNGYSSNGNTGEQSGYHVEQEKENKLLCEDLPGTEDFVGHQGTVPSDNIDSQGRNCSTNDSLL
Sequence of Lethal factor (Bacillus anthracis) (P15917 whole entry, looked up): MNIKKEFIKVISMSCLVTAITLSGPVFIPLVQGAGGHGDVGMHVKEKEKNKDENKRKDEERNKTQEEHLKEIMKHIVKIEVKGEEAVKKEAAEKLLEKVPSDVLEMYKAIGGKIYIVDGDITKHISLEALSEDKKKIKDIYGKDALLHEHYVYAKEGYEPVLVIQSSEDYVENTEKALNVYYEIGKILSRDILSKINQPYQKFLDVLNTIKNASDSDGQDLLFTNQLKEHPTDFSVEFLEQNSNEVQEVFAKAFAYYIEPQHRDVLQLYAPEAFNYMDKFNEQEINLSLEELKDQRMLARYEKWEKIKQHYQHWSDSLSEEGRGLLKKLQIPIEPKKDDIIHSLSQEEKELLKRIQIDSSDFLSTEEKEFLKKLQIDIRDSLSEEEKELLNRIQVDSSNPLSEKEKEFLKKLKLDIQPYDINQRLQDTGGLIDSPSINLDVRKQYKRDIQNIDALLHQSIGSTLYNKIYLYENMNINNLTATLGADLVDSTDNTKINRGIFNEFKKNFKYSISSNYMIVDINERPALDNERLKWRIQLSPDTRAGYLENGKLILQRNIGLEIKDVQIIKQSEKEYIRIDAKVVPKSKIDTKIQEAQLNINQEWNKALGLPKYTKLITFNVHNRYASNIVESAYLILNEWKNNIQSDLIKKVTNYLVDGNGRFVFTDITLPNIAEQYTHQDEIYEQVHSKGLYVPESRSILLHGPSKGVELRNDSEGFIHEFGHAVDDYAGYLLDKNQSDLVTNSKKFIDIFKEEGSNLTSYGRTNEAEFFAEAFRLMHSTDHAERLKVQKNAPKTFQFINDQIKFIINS
Sequence of Integrin beta-1 (Homo sapiens) + Integrin alpha-4 (Homo sapiens) (P05556 whole entry, looked up): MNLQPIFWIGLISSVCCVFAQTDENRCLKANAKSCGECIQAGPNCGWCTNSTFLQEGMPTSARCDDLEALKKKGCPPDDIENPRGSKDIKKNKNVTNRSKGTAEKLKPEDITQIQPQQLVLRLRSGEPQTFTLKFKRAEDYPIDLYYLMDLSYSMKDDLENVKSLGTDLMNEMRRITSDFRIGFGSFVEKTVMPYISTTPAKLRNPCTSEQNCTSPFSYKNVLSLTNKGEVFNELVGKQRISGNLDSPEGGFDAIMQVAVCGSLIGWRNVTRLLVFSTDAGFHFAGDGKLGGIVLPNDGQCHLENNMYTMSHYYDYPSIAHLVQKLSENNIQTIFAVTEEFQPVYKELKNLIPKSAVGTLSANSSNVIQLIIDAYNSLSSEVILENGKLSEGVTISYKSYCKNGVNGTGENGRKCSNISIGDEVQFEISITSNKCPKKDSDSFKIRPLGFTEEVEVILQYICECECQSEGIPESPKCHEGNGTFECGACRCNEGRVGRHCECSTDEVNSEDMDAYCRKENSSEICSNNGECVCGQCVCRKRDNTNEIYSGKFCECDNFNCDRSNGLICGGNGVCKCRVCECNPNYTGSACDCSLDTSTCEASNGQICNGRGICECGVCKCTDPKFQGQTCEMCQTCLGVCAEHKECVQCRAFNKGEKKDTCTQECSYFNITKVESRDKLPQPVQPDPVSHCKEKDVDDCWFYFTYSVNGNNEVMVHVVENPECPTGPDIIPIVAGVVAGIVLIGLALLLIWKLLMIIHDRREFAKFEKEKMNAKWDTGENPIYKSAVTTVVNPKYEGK
Sequence of Integrin beta-1 (Homo sapiens) + Integrin alpha-4 (Homo sapiens) (P13612 whole entry, looked up): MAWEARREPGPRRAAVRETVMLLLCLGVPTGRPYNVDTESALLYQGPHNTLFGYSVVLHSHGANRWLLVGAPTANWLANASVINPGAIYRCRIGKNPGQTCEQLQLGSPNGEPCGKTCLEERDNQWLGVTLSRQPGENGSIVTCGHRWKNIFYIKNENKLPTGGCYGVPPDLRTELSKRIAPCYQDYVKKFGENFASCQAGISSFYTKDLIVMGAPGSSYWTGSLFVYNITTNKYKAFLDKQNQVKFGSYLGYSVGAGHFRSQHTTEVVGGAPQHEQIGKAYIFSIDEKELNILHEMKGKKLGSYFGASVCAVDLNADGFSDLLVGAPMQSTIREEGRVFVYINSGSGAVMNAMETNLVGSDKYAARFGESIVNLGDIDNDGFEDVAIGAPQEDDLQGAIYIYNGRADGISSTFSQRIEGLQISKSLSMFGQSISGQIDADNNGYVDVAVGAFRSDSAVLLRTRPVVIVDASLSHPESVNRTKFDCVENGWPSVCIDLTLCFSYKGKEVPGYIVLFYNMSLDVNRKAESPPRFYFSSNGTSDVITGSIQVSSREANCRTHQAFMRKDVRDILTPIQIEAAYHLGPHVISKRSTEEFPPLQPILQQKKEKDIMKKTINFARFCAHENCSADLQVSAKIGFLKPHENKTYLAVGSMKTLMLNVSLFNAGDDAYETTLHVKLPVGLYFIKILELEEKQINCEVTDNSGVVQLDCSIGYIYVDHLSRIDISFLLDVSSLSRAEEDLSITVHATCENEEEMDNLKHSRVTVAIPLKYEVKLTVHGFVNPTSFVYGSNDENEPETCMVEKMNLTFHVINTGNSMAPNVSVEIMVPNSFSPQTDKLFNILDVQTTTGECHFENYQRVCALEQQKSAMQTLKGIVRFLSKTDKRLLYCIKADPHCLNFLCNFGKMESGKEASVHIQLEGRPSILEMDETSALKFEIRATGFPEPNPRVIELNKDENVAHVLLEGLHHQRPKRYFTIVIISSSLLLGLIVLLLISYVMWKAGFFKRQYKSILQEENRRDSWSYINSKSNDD

Take `CC(C)CCC1(CN2CCCC2=O)C(=O)NC(=O)NC1=O`: the percent of DMSO control GFP in test [1] is 95.4% (inactive). For the same molecule, the GFP response vs DMSO was 105% (inactive) in [2] and 120% (inactive) in test [4]. Also, the percent response of DMSO control in test [3] is 86.3% (inactive). Besides, in [5], the GFP response, % of DMSO is 101% (inactive). The molecule further gave a double positive events in test [6] of 58.9%. Moreover, the vesicle binding response in test [6] was 219% (inactive). The inhibition in test [7] was 0.94% (inactive); in test [11], -2.03% (inactive); in [14], 2.3% (inactive); in test [15], 0.7% (inactive); in test [16], -0.7% (inactive); in test [18], 5% (inactive). Further, in test [8], the superoxide response (% of plate) is 97.2% (inactive). Further, in [9], the aptamer binding inhibition is 1% (inactive). Further, the response is 5.39% (inactive) in test [10] and -6.71% (inactive) in test [12]. The binding (% of control) in [13] was 98.4% (inactive). In addition, in [17], the efflux inhibition (fraction of control) is 0.12 (inactive). The differentiation response in [19] is 45.6% (inactive).
On to `CC(C)(C)C(O)C(Oc1ccc(Cl)cc1)n1cncn1` (stereo not given), for which the percent of DMSO control GFP in test [1] is 105% (inactive). The GFP response vs DMSO was 107% (inactive) in test [2] and 121% (inactive) in test [4]. The percent response of DMSO control in [3] is 106% (inactive). Besides, the GFP response, % of DMSO in test [5] is 115% (inactive). The same molecule had a double positive events in test [6] of 62%. Besides, in test [6], the vesicle binding response is 218% (inactive). The inhibition is 1.44% (inactive) in [7]; 7.17% (inactive) in test [11]; -0.4% (inactive) in test [14]; 0% (inactive) in test [15]; -4.4% (inactive) in test [16]; 4% (inactive) in [18]. In test [8], the superoxide response (% of plate) was 277% (inactive). Also, the aptamer binding inhibition in [9] is 2% (inactive). Also, the figures for the response in [10] and in test [12] were -29.1% (inactive) and -0.61% (inactive), respectively. Moreover, in [13], the binding (% of control) was 100% (inactive). The efflux inhibition (fraction of control) in test [17] was -0.04 (inactive). In test [19], the differentiation response was 6.83% (inactive).
For the molecule `C[C@@H]1O[C@@H](O[C@H]2C[C@@H](O)[C@]3(CO)[C@H]4[C@H](O)C[C@]5(C)[C@@H](C6COC(=O)C6)CC[C@]5(O)[C@@H]4CC[C@]3(O)C2)[C@H](O)[C@H](O)[C@H]1O` (stereo not given in full), the percent of DMSO control GFP in [1] is 97.3% (inactive). The GFP response vs DMSO in [2] was 102% (inactive); in test [4], 112% (inactive). Besides, in test [3], the percent response of DMSO control was 105% (inactive). In addition, in test [5], the GFP response, % of DMSO was 119% (inactive). Besides, in test [6], the double positive events was 62.7%. Also, in [6], the vesicle binding response is 183% (inactive). The inhibition is 6.55% (inactive) in [7]; -5.57% (inactive) in test [11]; -0.5% (inactive) in test [14]; -0.7% (inactive) in test [15]; 3.5% (inactive) in [16]; -3% (inactive) in [18]. Besides, in [8], the superoxide response (% of plate) was 94.2% (inactive). The aptamer binding inhibition in test [9] is 1% (inactive). Moreover, the results for the response in test [10] and in [12] were -12.8% (inactive) and -2.1% (inactive), respectively. The binding (% of control) in test [13] is 104% (inactive). In addition, in [17], the efflux inhibition (fraction of control) was -0.04 (inactive). Moreover, in test [19], the differentiation response was -4% (inactive).
For `OC(c1ccccc1)(c1ccccc1)C1CCNCC1`, the percent of DMSO control GFP in [1] was 99.4% (inactive). The values for the GFP response vs DMSO in [2] and in test [4] were 110% (inactive) and 85.3% (inactive), respectively. In addition, the percent response of DMSO control in test [3] is 104% (inactive). The GFP response, % of DMSO in [5] is 103% (inactive). The molecule also returned a double positive events in [6] of 73.3%. In test [6], the vesicle binding response was 322% (inactive). The inhibition in test [7] is -5.18% (inactive); in test [11] it was 2.73% (inactive); in test [14] it was 4.1% (inactive); in test [15], 1.1% (inactive); in test [16], 4.1% (inactive); in test [18], 12% (inactive). The superoxide response (% of plate) in [8] was 94.6% (inactive). For the same molecule, the aptamer binding inhibition in test [9] was 12% (inactive). In addition, the response in [10] was 6.3% (inactive); in test [12], 10.3% (inactive). For the same molecule, in test [13], the binding (% of control) is 106% (inactive). Also, the efflux inhibition (fraction of control) in [17] is 0.05 (inactive). Besides, in test [19], the differentiation response was 2.46% (inactive).
